Measurements: PubChem BioAssay (Tox21)
Values joined by “and” are separate entries in the source; they are usually repeats but may differ in a detail not shown here. Identical values can stand only once. Active and inactive are the calls of the source. Unless noted, calls come from the whole dose curve; as a rule, active = well fitted curve in the direction sought with a large enough effect in the repeat runs; inconclusive = weak or mixed curves; inactive = no such curve, though single readings can be large; an effect the other way counts as inactive or inconclusive.

Columns and labels:
[1] = qHTS assay to identify small molecule antagonists of the thyroid receptor (TR) signaling pathway - cell viability counter screen (AID 743064); note: nearly all actives have a fitted effect of over 50% in size; note: potency is the fitted concentration of half-maximal effect
Summary of the method: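 Plate GH3.TRE-Luc cells; incubate 4 h at 37 °C; add compound, then T3 to 1 nM final; incubate 23.5 h; add CellTiter-Fluor; incubate 30 min at 37 °C, 5% CO2; read fluorescence.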

[2] = qHTS assay to identify small molecule antagonists of the thyroid receptor (TR) signaling pathway (AID 743065); note: potency is the fitted concentration of half-maximal effect; nearly all actives have a fitted effect of over 55% in size
Summary of the method: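 GH3.TRE-Luc rat pituitary cells carrying two TR response elements driving luciferase were plated for 4 h, given compound plus 1 nM T3 (final), and incubated 23.5 h at 37 C. ONE-Glo luminescence measured reporter inhibition; CellTiter-Fluor fluorescence tracked cytotoxicity.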

[3] = qHTS assay to identify small molecule antagonists of the estrogen receptor alpha (ER-alpha) signaling pathway - cell viability counter screen (AID 743074; calls by dose curve;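 note: HEK293 cells carrying ER-alpha-UAS-bla reporter stimulated with 17beta-estradiol; nearly all actives have a fitted effect of over 45% in size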; note: potency is the fitted concentration of half-maximal effect)
[4] = target: Estrogen receptor (Homo sapiens) (UniProt P03372); assay: qHTS assay to identify small molecule agonists of the estrogen receptor alpha (ER-alpha) signaling pathway (AID 743075; calls by dose curve;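 note: HEK293 GripTite cells with ER-alpha and UAS-driven beta-lactamase reporter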; note: potency is the fitted concentration of half-maximal effect); settings: HEK293 ER-alpha-UAS-bla, beta-lactamase FRET ratio, 18 h; activation: at 70.1 µM (top of the series)
Chain of Estrogen receptor (Homo sapiens) (P03372 whole entry, looked up): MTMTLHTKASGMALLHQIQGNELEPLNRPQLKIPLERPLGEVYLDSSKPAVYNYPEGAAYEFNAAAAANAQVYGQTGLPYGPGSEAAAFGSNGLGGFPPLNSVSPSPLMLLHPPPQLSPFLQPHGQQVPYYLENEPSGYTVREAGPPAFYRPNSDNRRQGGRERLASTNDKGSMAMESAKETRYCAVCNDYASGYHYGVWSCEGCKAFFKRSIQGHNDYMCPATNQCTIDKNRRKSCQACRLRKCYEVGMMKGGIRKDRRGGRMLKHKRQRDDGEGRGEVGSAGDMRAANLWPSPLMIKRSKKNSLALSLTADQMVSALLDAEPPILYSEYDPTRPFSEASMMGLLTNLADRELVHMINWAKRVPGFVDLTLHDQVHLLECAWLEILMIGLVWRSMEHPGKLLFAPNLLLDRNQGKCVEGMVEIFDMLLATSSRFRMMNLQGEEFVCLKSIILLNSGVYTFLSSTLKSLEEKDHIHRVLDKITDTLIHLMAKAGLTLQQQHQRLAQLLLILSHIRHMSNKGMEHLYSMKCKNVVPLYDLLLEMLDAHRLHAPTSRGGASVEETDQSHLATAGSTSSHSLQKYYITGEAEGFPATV

Aromatase (Homo sapiens) = Aromatase (Homo sapiens) (UniProt P11511); assay: qHTS assay to identify aromatase inhibitors (AID 743083); note: nearly all actives have a fitted effect of over 55% in size; note: potency is the fitted concentration of half-maximal effect
Chain of Aromatase (Homo sapiens) (P11511 whole entry, looked up): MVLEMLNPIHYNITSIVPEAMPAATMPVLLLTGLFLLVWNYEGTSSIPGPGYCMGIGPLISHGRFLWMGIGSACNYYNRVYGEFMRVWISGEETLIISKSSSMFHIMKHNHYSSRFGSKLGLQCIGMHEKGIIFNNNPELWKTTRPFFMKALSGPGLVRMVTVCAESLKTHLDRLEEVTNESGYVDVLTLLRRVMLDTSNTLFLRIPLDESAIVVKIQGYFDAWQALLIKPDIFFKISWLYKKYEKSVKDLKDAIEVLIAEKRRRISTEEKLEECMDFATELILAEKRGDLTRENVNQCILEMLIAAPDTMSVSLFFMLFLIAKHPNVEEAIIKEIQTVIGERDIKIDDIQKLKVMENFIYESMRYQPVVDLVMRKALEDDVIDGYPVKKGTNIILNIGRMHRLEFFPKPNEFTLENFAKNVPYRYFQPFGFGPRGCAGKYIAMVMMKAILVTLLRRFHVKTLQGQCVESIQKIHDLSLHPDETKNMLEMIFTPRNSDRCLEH

[5] = target: Aryl hydrocarbon receptor (Homo sapiens) (UniProt P35869); assay: qHTS assay to identify small molecule that activate the aryl hydrocarbon receptor (AhR) signaling pathway (AID 743085); note: nearly all actives have a fitted effect of over 15% in size; note: potency is the fitted concentration of half-maximal effect
Chain of Aryl hydrocarbon receptor (Homo sapiens) (P35869 whole entry, looked up): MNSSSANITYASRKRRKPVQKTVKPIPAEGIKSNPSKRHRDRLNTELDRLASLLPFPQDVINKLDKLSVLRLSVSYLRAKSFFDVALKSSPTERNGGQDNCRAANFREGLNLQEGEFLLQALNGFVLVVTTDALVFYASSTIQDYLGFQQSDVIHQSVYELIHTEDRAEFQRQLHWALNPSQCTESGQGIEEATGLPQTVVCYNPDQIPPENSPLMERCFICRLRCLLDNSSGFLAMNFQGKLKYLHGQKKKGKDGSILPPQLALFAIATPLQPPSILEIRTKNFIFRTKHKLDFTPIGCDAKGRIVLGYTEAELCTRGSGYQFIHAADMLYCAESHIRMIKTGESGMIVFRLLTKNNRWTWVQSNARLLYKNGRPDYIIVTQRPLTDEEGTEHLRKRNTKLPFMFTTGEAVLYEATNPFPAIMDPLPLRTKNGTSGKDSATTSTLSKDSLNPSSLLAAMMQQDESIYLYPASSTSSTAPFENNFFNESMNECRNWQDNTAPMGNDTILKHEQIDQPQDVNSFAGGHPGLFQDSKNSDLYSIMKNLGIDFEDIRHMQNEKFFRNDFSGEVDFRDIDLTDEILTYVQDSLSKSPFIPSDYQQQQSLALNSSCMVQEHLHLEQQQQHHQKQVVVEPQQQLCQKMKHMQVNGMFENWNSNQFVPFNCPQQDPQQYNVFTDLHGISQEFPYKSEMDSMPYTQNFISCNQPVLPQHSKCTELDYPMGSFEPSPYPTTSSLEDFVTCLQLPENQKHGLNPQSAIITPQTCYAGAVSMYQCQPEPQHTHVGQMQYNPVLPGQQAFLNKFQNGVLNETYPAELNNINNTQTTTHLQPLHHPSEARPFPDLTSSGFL
Summary of the method: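 Steps: seed HepG2-AhR-luc cells; allow 5 h at 37C; pin-transfer test compound or vehicle; incubate 24 h at 37C; add viability dye (30 min, 37C) and read fluorescence; add luciferase substrate (30 min, RT) and read luminescence.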

[6] = qHTS assay to identify small molecule that activate the aryl hydrocarbon receptor (AhR) signaling pathway - cell viability counter screen (AID 743086); note: nearly all actives have a fitted effect of over 45% in size; note: potency is the fitted concentration of half-maximal effect
Summary of the method: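 HepG2-AhR-luc (HG2L7.5c1) cells, 4000/well, were preincubated 5 h at 37C, exposed to compound in qHTS format for 24 hr at 37C, then given CellTiter-Fluor for 30 min; viability was read as fluorescence in the reporter wells.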

[7] = qHTS assay to identify small molecule antagonists of the peroxisome proliferator-activated receptor gamma (PPARg) signaling pathway - cell viability counter screen (AID 743194); note: nearly all actives have a fitted effect of over 55% in size; note: potency is the fitted concentration of half-maximal effect
Summary of the method: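 PPARg-UAS-bla HEK293H cells were plated, rested 5 h at 37 C, then treated with compounds plus rosiglitazone (50 nM final) for 17 h at 37 C; viability was then read by CellTiter-Glo luminescence after 30 min at room temperature.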

[8] = qHTS assay for small molecule agonists of the antioxidant response element (ARE) signaling pathway - cell viability counter screen (AID 743203; calls by dose curve; note: nearly all actives have a fitted effect of over 55% in size; note: potency is the fitted concentration of half-maximal effect)
Summary of the method: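 ATP content via CellTiter-Glo luminescence served as the viability measure. Cells: ARE-bla HepG2, 2,000 per well. Exposure: 16 hrs, 37C/5% CO2.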

[9] = system: thyroid hormone receptor (rat, GH3 cells); assay: qHTS assay to identify small molecule agonists of the thyroid receptor (TR) signaling pathway (AID 743066; calls by dose curve; note: % is set by controls: 0 for no effect and ±100 for the full control effect)
[10] = target: Estrogen receptor (Homo sapiens) (UniProt P03372); assay: qHTS assay to identify small molecule antagonists of the estrogen receptor alpha (ER-alpha) signaling pathway (AID 743069; active = well fitted curve in the direction sought with a large enough effect in the signal ratio in the repeat runs, not every such curve was filed as active; inconclusive = weak or mixed curves, or effect the other way; inactive = no such curve, though single readings can be large or run the other way; the % refers to the signal ratio; note: % is set by controls: 0 for no effect and ±100 for the full control effect)
Summary of the method: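 A 17beta-estradiol challenge was applied right after compound transfer to ER-alpha-UAS-bla HEK293 cells previously kept in charcoal-stripped serum. Plates stood 18 hr at 37C and 5% CO2; fluorescence was read following 2 hr FRET substrate loading at room temperature.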

[11] = target: Estrogen receptor (Homo sapiens) (UniProt P03372); assay: qHTS assay to identify small molecule agonists of the estrogen receptor alpha (ER-alpha) signaling pathway using the BG1 cell line (AID 743079); settings: BG1Luc4E2 cells, ERE-luciferase agonist, 22 h; at 70.3 µM (top of the series); note: % is set by controls: 0 for no effect and ±100 for the full control effect; nearly all actives have a fitted effect of over 20% in size
[12] = qHTS assay to identify small molecule antagonists of the estrogen receptor alpha (ER-alpha) signaling pathway using the BG1 cell line (AID 743080; calls by dose curve;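 note: BG1 cells stimulated with 17beta-estradiol alongside compound; % is set by controls: 0 for no effect and ±100 for the full control effect; nearly all actives have a fitted effect of over 25% in size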)
Summary of the method: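 After 5 days in phenol-red-free 10% charcoal-stripped FBS medium, BG1-Luc-4E2 cells were seeded, left 24 h at 37 C, co-treated with compounds and 17beta-estradiol for 21.5 h, then assayed for viability and luciferase.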

[13] = qHTS assay to identify small molecule antagonists of the estrogen receptor alpha (ER-alpha) signaling pathway using the BG1 cell line - cell viability counter screen (AID 743081);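 note: compound given together with 17beta-estradiol as the ER stimulus; nearly all actives have a fitted effect of over 45% in size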; note: potency is the fitted concentration of half-maximal effect
[14] = qHTS assay to identify aromatase inhibitors - cell viability counter screen (AID 743084); note: potency is the fitted concentration of half-maximal effect
[15] = target: Peroxisome proliferator-activated receptor gamma (Homo sapiens) (UniProt P37231); assay: qHTS assay to identify small molecule agonists of the peroxisome proliferator-activated receptor gamma (PPARg) signaling pathway (AID 743094; active = well fitted activation curve with a large enough effect in the signal ratio in the repeat runs, not every such curve was filed as active; inconclusive = weak or mixed curves, or effect the other way; inactive = no such curve, though single readings can be large or run the other way; the % refers to the signal ratio; note: % is set by controls: 0 for no effect and ±100 for the full control effect)
Chain of Peroxisome proliferator-activated receptor gamma (Homo sapiens) (P37231 whole entry, looked up): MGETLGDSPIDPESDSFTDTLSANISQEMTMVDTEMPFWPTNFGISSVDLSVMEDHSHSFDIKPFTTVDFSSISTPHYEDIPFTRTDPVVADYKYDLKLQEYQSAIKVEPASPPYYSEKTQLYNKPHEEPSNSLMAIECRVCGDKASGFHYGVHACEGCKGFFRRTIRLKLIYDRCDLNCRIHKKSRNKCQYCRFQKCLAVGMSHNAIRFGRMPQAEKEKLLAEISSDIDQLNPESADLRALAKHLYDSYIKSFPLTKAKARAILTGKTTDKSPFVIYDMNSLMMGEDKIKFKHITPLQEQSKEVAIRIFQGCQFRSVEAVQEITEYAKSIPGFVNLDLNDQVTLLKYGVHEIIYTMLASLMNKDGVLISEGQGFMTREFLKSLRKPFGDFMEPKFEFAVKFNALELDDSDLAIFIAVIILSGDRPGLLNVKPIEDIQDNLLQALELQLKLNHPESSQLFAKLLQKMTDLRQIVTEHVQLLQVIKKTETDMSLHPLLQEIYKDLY
Summary of the method: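 Agonism was assessed in a beta-lactamase reporter system, HEK293H cells with a stably integrated UAS-bla construct under PPARg control; the 17 h treatment at 37C preceded a 1 h room-temperature FRET substrate read.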

[16] = qHTS assay for small molecule activators of the heat shock response signaling pathway - cell viability counter screen (AID 743209); note: nearly all actives have a fitted effect of over 50% in size; note: potency is the fitted concentration of half-maximal effect
Summary of the method: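 Compounds dissolved in DMSO were added to overnight-plated HSE-bla HeLa cells and left 5 h at 37 C. Cell viability was quantified by luminescence using CellTiter-Glo.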

[17] = qHTS assay for small molecule agonists of the antioxidant response element (ARE) signaling pathway (AID 743202; active = well fitted activation curve with a large enough effect in the signal ratio in the repeat runs, not every such curve was filed as active; inconclusive = weak or mixed curves, or effect the other way; inactive = no such curve, though single readings can be large or run the other way; the % refers to the signal ratio; note: potency is the fitted concentration of half-maximal effect)
Summary of the method: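 Following a 16 h, 37 C exposure of reporter HepG2 cells (ARE-driven beta-lactamase, 2,000 cells/well) to compounds, FRET substrate was applied for 2 h at room temperature and fluorescence intensity recorded.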

[18] = qHTS assay for small molecule activators of the heat shock response signaling pathway (AID 743210; active = well fitted activation curve with a large enough effect in the signal ratio in the repeat runs, with a control signal flat, not every such curve was filed as active; inconclusive = weak or mixed curves; the % refers to the signal ratio; note: % is set by controls: 0 for no effect and ±100 for the full control effect)
Summary of the method: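 Heat shock element–beta-lactamase HeLa reporter cells; qHTS with compounds for 5 h at 37 C; detection by FRET substrate fluorescence after 2.5 h at RT.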

[19] = target: Peroxisome proliferator-activated receptor gamma (Homo sapiens) (UniProt P37231); assay: qHTS assay to identify small molecule antagonists of the peroxisome proliferator-activated receptor gamma (PPARg) signaling pathway (AID 743191; calls by dose curve; note: nearly all actives have a fitted effect of over 30% in size; note: potency is the fitted concentration of half-maximal effect)
Summary of the method: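 GeneBLAzer PPARg UAS-bla HEK293H cells carrying a UAS-driven beta-lactamase reporter were plated at 3000 cells/well, preincubated 5 h at 37C, then given compound for 17 h at 37C; LiveBLAzer B/G FRET substrate was read after 1 h at room temperature.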

O=C(Nc1cccc(C(F)(F)F)c1)c1cc(Br)cc(Br)c1O
active: Potency [1] 5.96 µM and 2.43 µM | Potency [2] 2.98 µM and 1.09 µM | Potency [3] 1.34 µM and 977 nM | Potency (Aromatase (Homo sapiens)) 11.9 µM and 4.86 µM | Potency [7] 0.389 µM | Potency [8] 10.9 µM
inactive: Potency [4] | Potency [5] | Potency [6]

CCCCCCCCCCCCCCCS(=O)(=O)Oc1ccccc1
inactive: Potency [1] | Potency [9] | Potency [10] | Potency [3] | Potency [4] | activation [11] -9.91% | Potency [12] | Potency [13] | Potency (Aromatase (Homo sapiens)) | Potency [14] | Potency [5] | Potency [6] | Potency [15] | Potency [7] | Potency [8] | Potency [16]

Cc1ccc(O)c2ncccc12
inactive: Potency [3] | Potency [4] | Potency [12]
active: Potency [1] 6.68 µM | Potency [2] 6.68 µM | Potency (Aromatase (Homo sapiens)) 13.3 µM | Potency [17] 4.22 µM

Fc1ccc([C@@H]2CCNC[C@H]2COc2ccc3c(c2)OCO3)cc1
inactive: Potency [4] | Potency [5] | Potency [7] | Potency [16] | Potency [18]
active: Potency [1] 11.9 µM | Potency [2] 10.6 µM | Potency [8] 29.8 µM

CCC1=C[C@@H]2CN(C1)Cc1c([nH]c3ccccc13)[C@@](C(=O)OC)(c1cc3c(cc1OC)N(C)[C@H]1[C@@](O)(C(=O)OC)[C@H](OC(C)=O)[C@]4(CC)C=CCN5CC[C@]31[C@@H]54)C2
active: Potency [1] 4.73 µM | Potency [2] 1.88 µM
inactive: Potency [3] | Potency (Aromatase (Homo sapiens)) | Potency [14] | Potency [5] | Potency [7] | Potency [16] | Potency [18]

OC1(c2ccc(Cl)c(C(F)(F)F)c2)CCN(CCCC(c2ccc(F)cc2)c2ccc(F)cc2)CC1
active: Potency [1] 5.96 µM | Potency [2] 5.96 µM | Potency [3] 26.8 µM | Potency (Aromatase (Homo sapiens)) 7.5 µM | Potency [14] 7.5 µM | Potency [6] 21.1 µM | Potency [7] 8.41 µM | Potency [8] 5.96 µM | Potency [16] 7.5 µM
inactive: Potency [13] | Potency [5]

CC(C)c1ccc2c(c1)CC[C@H]1[C@](C)(CN)CCC[C@]21C
inactive: Potency [5]
active: Potency [1] 10.9 µM | Potency [2] 12.2 µM | Potency [3] 49 µM | Potency (Aromatase (Homo sapiens)) 19.3 µM | Potency [14] 24.3 µM | Potency [6] 54.5 µM | Potency [7] 11 µM | Potency [8] 6.86 µM | Potency [16] 19.5 µM

C[n+]1cc2c3c(ccc2c2ccc4cc5c(cc4c21)OCO5)OCO3
active: Potency [1] 2.98 µM | Potency [2] 2.66 µM | Potency [3] 10.7 µM | Potency [4] 15.1 µM [inconclusive] | Potency (Aromatase (Homo sapiens)) 11.9 µM | Potency [14] 21.1 µM | Potency [5] 6.68 µM | Potency [6] 10.6 µM | Potency [7] 1.3 µM | Potency [8] 0.92 µM

CCCCC(CC)CN=C(N)NC(N)=NCCCCCCN=C(N)NC(N)=NCC(CC)CCCC (centres undefined)
active: Potency [1] 7.5 µM | Potency [2] 6.68 µM | Potency [3] 10.7 µM | Potency (Aromatase (Homo sapiens)) 18.8 µM | Potency [14] 26.6 µM | Potency [6] 21.1 µM | Potency [7] 11.9 µM | Potency [8] 9.44 µM | Potency [16] 23.7 µM
inactive: Potency [5]

On1ccccc1=S
active: Potency [1] 1.52 µM | Potency [2] 0.855 µM | Potency (Aromatase (Homo sapiens)) 0.382 µM | Potency [14] 0.539 µM | Potency [7] 24.3 µM | Potency [17] 15.2 µM | Potency [16] 0.153 µM
inactive: Potency [13] | Potency [5] | Potency [6] | Potency [8]

O=C(NO)C1(NS(=O)(=O)c2ccc(Oc3ccc(F)cc3)cc2)CCOCC1
inactive: Potency [1] | Potency [9] | Potency [10] | Potency [3] | Potency [4] | Potency [13] | Potency (Aromatase (Homo sapiens)) | Potency [14] | Potency [5] | Potency [6] | Potency [15] | Potency [19] | Potency [7] | Potency [8] | Potency [16] | Potency [18]

NC(=O)NS(=O)(=O)c1ccc(N)cc1
inactive: Potency [1] | Potency [9] | Potency [10] | Potency [3] | Potency [4] | Potency [12] | Potency (Aromatase (Homo sapiens)) | Potency [14] | Potency [5] | Potency [6] | Potency [15] | Potency [19] | Potency [7] | Potency [17] | Potency [8] | Potency [16] | Potency [18]

[Cl][Bi]([Cl])([c]1ccccc1)([c]1ccccc1)[c]1ccccc1
inactive: Potency [5]
active: Potency [1] 1.71 µM | Potency [2] 0.682 µM | Potency [3] 48.7 µM | Potency [4] 6.13 µM [inconclusive] | Potency [13] 60.8 µM | Potency (Aromatase (Homo sapiens)) 6.82 µM | Potency [14] 7.65 µM | Potency [6] 19.2 µM | Potency [8] 5.42 µM | Potency [16] 48.7 µM

COc1ccc(CN2CCN(C(c3ccc(F)cc3)c3ccc(F)cc3)CC2)c(OC)c1OC
active: Potency [1] 11.9 µM | Potency [2] 13.3 µM | Potency [3] 26.8 µM | Potency [19] 26.6 µM | Potency [7] 26.6 µM
inactive: Potency (Aromatase (Homo sapiens)) | Potency [5] | Potency [8] | Potency [16] | Potency [18]

CCCCc1oc2ccc(NS(C)(=O)=O)cc2c1C(=O)c1ccc(OCCCN(CCCC)CCCC)cc1
active: Potency [1] 10.6 µM | Potency [2] 11.9 µM | Potency (Aromatase (Homo sapiens)) 29.8 µM | Potency [14] 29.8 µM | Potency [6] 26.6 µM | Potency [7] 29.8 µM | Potency [8] 26.6 µM | Potency [16] 29.8 µM
inactive: Potency [5]
